Compounds with a hit are over-represented: about 9.2% of the library has one in this group of screens.
USP17 inh = human USP17-like deubiquitinase inhibition; A8MUK1; purified USP17, Ub-rhodamine cleavage fluorescence, 3 h; inhibition, % at 50 µM; 6.5% of 47,000 active; AID 1645855
Target sequence (A8MUK1 whole entry, looked up): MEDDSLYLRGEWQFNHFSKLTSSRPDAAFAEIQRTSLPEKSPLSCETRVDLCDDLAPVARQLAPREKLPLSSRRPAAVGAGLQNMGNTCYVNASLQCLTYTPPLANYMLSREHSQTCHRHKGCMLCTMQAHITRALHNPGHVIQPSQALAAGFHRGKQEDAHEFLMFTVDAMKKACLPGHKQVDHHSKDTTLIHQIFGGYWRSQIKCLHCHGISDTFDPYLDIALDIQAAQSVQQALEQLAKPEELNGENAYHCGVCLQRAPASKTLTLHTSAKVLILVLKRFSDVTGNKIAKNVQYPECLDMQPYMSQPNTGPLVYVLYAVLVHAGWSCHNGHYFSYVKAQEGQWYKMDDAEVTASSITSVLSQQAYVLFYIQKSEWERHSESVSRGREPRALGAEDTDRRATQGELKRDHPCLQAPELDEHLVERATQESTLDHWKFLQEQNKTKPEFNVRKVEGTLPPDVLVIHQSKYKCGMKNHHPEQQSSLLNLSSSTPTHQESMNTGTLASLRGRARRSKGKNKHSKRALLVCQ
USP10 block = blocks human USP10 ubiquitin-rhodamine cleavage | Q14694 | purified USP10, Ub-rhodamine fluorescence, 60 min | inhibition, % at 20 µM | 1.1% of 47,000 active | AID 1645856
USP8 block = inhibitors of human USP8 deubiquitinase. P40818. purified USP8, Ub-rhodamine cleavage fluorescence, 30 min. inhibition, % at 20 µM. 4.2% of 47,000 active. AID 1645853
UCHL1 inh = inhibitors of human UCHL1 deubiquitinase; purified UCHL1, Ub-rhodamine cleavage fluorescence; P09936; 0.2% of 47,000 active; AID 1645859; inhibition, % at 20 µM
USP7 block = blocks human USP7 ubiquitin-rhodamine cleavage | 0.3% of 47,000 active | inhibition, % at 20 µM | AID 1645854 | Q93009 | purified USP7, Ub-rhodamine cleavage fluorescence
OTUD3 inh = human OTUD3 deubiquitinase inhibition; Q5T2D3; purified OTUD3, Ub-rhodamine fluorescence, 2 h; inhibition, % at 25 µM; 0.7% of 47,000 active; AID 1645858
The depositor's hits bear a star. No stated cut-off is given here; in the data, active means inhibition above about 30%; inactive means the rest.

Results for O=C(NCc1ccc(N2CCOCC2)nc1)c1ccc(F)c(F)c1 ?
USP17 inh: -6; USP10 block: 3; USP8 block: -36; UCHL1 inh: -3; USP7 block: 0; OTUD3 inh: -3

How did Cc1cccc(NC(=O)CCc2nnc3c(=O)n(-c4ccc(C)c(C)c4)ccn23)c1 do in these assays?
USP17 inh: 5; USP10 block: 0; USP8 block: 36*; UCHL1 inh: -1; USP7 block: 4; OTUD3 inh: 5

How did CC1(C)CC2CC(C)(CN2Cc2c(O)ccc3ccccc23)C1 (configuration not stated) do in these assays?
USP17 inh: 57*; USP10 block: 0; USP8 block: 87*; UCHL1 inh: 2; USP7 block: 1; OTUD3 inh: -3

Results for CCOc1ccc(NC(=O)Cn2c(=O)n(CCC(=O)NCc3ccccc3OC)c(=O)c3ccccc32)cc1 ?
USP17 inh: 52*; USP10 block: 34*; USP8 block: 32*; UCHL1 inh: 1; USP7 block: 12; OTUD3 inh: 19

What do the screens show for `O=C(NCc1ccc(F)cc1)c1ccc(-c2cccs2)cc1`?
USP17 inh: 59*; USP10 block: 8; USP8 block: 4; UCHL1 inh: 2; USP7 block: 4; OTUD3 inh: 0

Results for COc1ccc(-c2c(NC(=O)C3COc4ccccc4O3)n[nH]c2C)cc1OC (configuration not stated) ?
USP17 inh: 0; USP10 block: 6; USP8 block: 18; UCHL1 inh: 29; USP7 block: -144; OTUD3 inh: 8

How did N#Cc1c(-c2ccccc2Cl)c2c([nH]c1=O)-c1ccccc1CC2 do in these assays?
USP17 inh: 10; USP10 block: 15; USP8 block: 47*; UCHL1 inh: 6; USP7 block: 4; OTUD3 inh: -9

How did Cc1cc(-c2cc3nc4c(c(=O)n3[nH]2)CN(Cc2ccc(C)o2)CC4)no1 do in these assays?
USP17 inh: 46*; USP10 block: -1; USP8 block: -38; UCHL1 inh: -3; USP7 block: 0; OTUD3 inh: 13

Results for Cc1ccc2[nH]c3c(=O)n(CCC4=CCCCC4)cnc3c2c1 ?
USP17 inh: 15; USP10 block: 1; USP8 block: 31*; UCHL1 inh: 3; USP7 block: 10; OTUD3 inh: 10

Results for CCn1c(=O)n(CC(=O)c2ccc(Cl)cc2)c2c(C(N)=O)nc(-c3ccco3)nc21 ?
USP17 inh: 36*; USP10 block: 6; USP8 block: 49*; UCHL1 inh: 22; USP7 block: 40*; OTUD3 inh: 7

What do the screens show for `O=C1CC(c2ccccc2)n2nc(NC(=O)c3ccccc3)nc2N1` (configuration not stated)?
USP17 inh: 5; USP10 block: -1; USP8 block: 7; UCHL1 inh: 0; USP7 block: 3; OTUD3 inh: 6

What do the screens show for `Cc1ccc(S(=O)(=O)N2CCC(C(=O)OCC(=O)Nc3ccc(OC(F)(F)F)cc3)CC2)cc1C`?
USP17 inh: 31*; USP10 block: 3; USP8 block: 0; UCHL1 inh: 3; USP7 block: 2; OTUD3 inh: 27

How did Cc1cccc(NC(=O)Cn2c(=O)n(CC(=O)NCCc3ccccc3)c(=O)c3ccccc32)c1C do in these assays?
USP17 inh: 22; USP10 block: 16; USP8 block: 8; UCHL1 inh: -2; USP7 block: 4; OTUD3 inh: 12

How did CCc1nc(SCc2ccco2)c2oc3ccccc3c2n1 do in these assays?
USP17 inh: -16; USP10 block: 1; USP8 block: -3; UCHL1 inh: 0; USP7 block: 0; OTUD3 inh: -6

What do the screens show for `COc1ccc(NC(=O)Cn2cnc3c(cnn3C(C)(C)C)c2=O)c(OC)c1`?
USP17 inh: -8; USP10 block: -1; USP8 block: -6; UCHL1 inh: 0; USP7 block: -11; OTUD3 inh: 5

Results for CN1CC[C@@]2(C(=O)N3CCCC3)CCN(C(=O)Nc3ccccc3)CC[C@@H]12 ?
USP17 inh: -26; USP10 block: -1; USP8 block: -135; UCHL1 inh: -1; USP7 block: -1; OTUD3 inh: -3

What do the screens show for `COc1cccc(-c2nc(C(N)=O)c3[nH]c(=O)n(-c4ccc5c(c4)OCO5)c3n2)c1O`?
USP17 inh: 4; USP10 block: 0; USP8 block: 31*; UCHL1 inh: 4; USP7 block: 4; OTUD3 inh: 7

How did O=C(c1cccc(C(F)(F)F)c1)N1CC2CCCN2c2ccc(C(F)(F)F)cc21 (configuration not stated) do in these assays?
USP17 inh: 4; USP10 block: 4; USP8 block: 17; UCHL1 inh: 9; USP7 block: -2; OTUD3 inh: -1

How did O=C(COc1ccc2c(c1)OCO2)Nc1ccc(N2CCOCC2)cc1 do in these assays?
USP17 inh: -4; USP10 block: -2; USP8 block: -96; UCHL1 inh: 2; USP7 block: -3; OTUD3 inh: 3

How did Cc1cccc(-c2cc(CC3(C(=O)O)CCN(C(=O)C4CC4)CC3)on2)c1 do in these assays?
USP17 inh: 4; USP10 block: 1; USP8 block: 4; UCHL1 inh: -2; USP7 block: 2; OTUD3 inh: -3

Results for COc1ccc(C)cc1NC(=O)COC(=O)c1n[nH]c2ccccc12 ?
USP17 inh: -1; USP10 block: -2; USP8 block: -17; UCHL1 inh: 6; USP7 block: 11; OTUD3 inh: -10

How did Cc1ccc(CNC(=O)c2sc(N3CCCC3=O)nc2C)o1 do in these assays?
USP17 inh: 3; USP10 block: 0; USP8 block: 0; UCHL1 inh: 2; USP7 block: 4; OTUD3 inh: 4

What do the screens show for `O=C(Nc1cc(=O)[nH]c2nc(Cc3ccccc3)nn12)C1CCCCC1`?
USP17 inh: 3; USP10 block: -5; USP8 block: -8; UCHL1 inh: -7; USP7 block: 0; OTUD3 inh: -5

Results for CC(C)(C)c1noc(-c2c(O)c3cnn(Cc4ccccc4)c3[nH]c2=O)n1 ?
USP17 inh: 5; USP10 block: 2; USP8 block: 9; UCHL1 inh: -1; USP7 block: 8; OTUD3 inh: 7

How did O=C(c1ccccn1)N1C[C@H](OCc2ccncc2)[C@H]2OCCC[C@H]21 do in these assays?
USP10 block: -1; USP8 block: -92; UCHL1 inh: 1; USP7 block: 5; OTUD3 inh: 1

Results for O=C(c1nc(-c2cccc3[nH]ccc23)no1)N1CCCC1 ?
USP17 inh: 41*; USP10 block: -1; USP8 block: 1; UCHL1 inh: 0; USP7 block: 4; OTUD3 inh: 6

High-throughput results (PubChem)
